Assay [1] is described as follows: Quantitative High-Throughput drug screen in 47 multiple myeloma cell lines against the NCATS MIPE library collection: OPM2_DSMZ cell viability assay (AID 1919872). Further: nearly all actives have a fitted effect of over 30% in size. The method in brief: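 Luminescent ATP measurement with CellTiter-Glo gives viability, scaled between DMSO-only wells (100%) and media-only wells (0%). Cells, 500 per well, faced library compounds for 48 hours at 37C.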

Assay [2] in a line: Quantitative High-Throughput drug screen in 47 multiple myeloma cell lines against the NCATS MIPE library collection: KMS11_JCRBsus cell viability assay (AID 1919873). Further: nearly all actives have a fitted effect of over 50% in size. The method in brief: (§1)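 ATP-based luminescence (CellTiter-Glo, 5 min RT incubation) quantified surviving cells following two days' treatment with MIPE 4.0 agents at 37 °C, 5% CO2.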
The nature of assay [3]: Quantitative High-Throughput drug screen in 47 multiple myeloma cell lines against the NCATS MIPE library collection: KMS28BM_JCRB cell viability assay (AID 1919874). Further: nearly all actives have a fitted effect of over 35% in size. The method in brief:
as §1

A short description of assay [4]: Quantitative High-Throughput drug screen in 47 multiple myeloma cell lines against the NCATS MIPE library collection: RPMI8226_ATCC cell viability assay (AID 1919871). Further: nearly all actives have a fitted effect of over 30% in size. The method in brief:
as §1

Assay [5] can be described thus: Quantitative High-Throughput drug screen in 47 multiple myeloma cell lines against the NCATS MIPE library collection: PCM6_Riken cell viability assay (AID 1919870). Further: nearly all actives have a fitted effect of over 30% in size. The method in brief:
as §1

Results filed as inconclusive are left out. Active and inactive are the calls of the source. The call rests on the fitted dose curve; in most records, active means well fitted cell-killing curve with a large enough effect; inconclusive means small, poorly fitted or top-dose-only effect, or effect the other way; inactive means no such curve, though single readings can be large or run the other way.
Potency means the concentration at half of the fitted maximal effect.

Consider `C1COC(NC(C2CC2)C2CC2)=N1`, for which the Potency result in assay [1], in assay [2] and in assay [3] was “inactive” in each case.
For `O=C(C1CC1)N1CC[C@@H](Cn2c(-c3ccc(-c4ccc5occc5c4)cc3)nc3cnccc32)C1`, the Potency result in assay [4] was “inactive”. Besides, the Potency in assay [1] is 20.9 µM (active).
In the case of `NC(=O)c1ccc(-c2nc(-c3ccc4c(c3)OCCO4)c(-c3ccccn3)[nH]2)cc1`, the Potency was 13.2 µM (active) in assay [5] and 14.8 µM (active) in assay [1]. Further, the Potency entry in assay [2] and in assay [3] was “inactive” each time.
Consider `CC(C)(Sc1ccc(CCN(CCCCC2CCCCC2)C(=O)NC2CCCCC2)cc1)C(=O)O`, for which the Potency in assay [4] is 4.18 µM (active). The Potency result in assay [2] and in assay [3] was “inactive” each time.
Turning to `CS(=O)(=O)c1ccc(C(=O)Nc2ccc(Cl)c(-c3ccccn3)c2)c(Cl)c1`, the Potency entry in assay [4], in assay [1], in assay [2] and in assay [3] was “inactive” each time.
Turning to `COc1ccc(C2=N[C@H](c3ccc(Cl)cc3)[C@H](c3ccc(Cl)cc3)N2C(=O)N2CCNC(=O)C2)c(OC(C)C)c1`, the results for the Potency in assay [4], in assay [2] and in assay [3] were 20.9 µM (active), 16.6 µM (active) and 16.6 µM (active), respectively. The Potency result in assay [1] was “inactive”.
With `NC(N)=NC(=O)c1nc(Cl)c(N)nc1N`, in assay [1], the Potency result is “inactive”.
Regarding `Cc1cc(SCc2sc(-c3ccc(C(F)(F)F)cc3)nc2C)ccc1OCC(=O)O`, in assay [4], the Potency is 14.8 µM (active). Moreover, in assay [1], the Potency entry was “inactive”.
Turning to `N#CC[C@H](C1CCCC1)n1cc(-c2ncnc3[nH]ccc23)cn1`, the Potency result in assay [4] and in assay [1] was “inactive” in each case. Further, the Potency in assay [2] and in assay [3] was 20.9 µM (active) each time.
Take `CCC(C)(C)C(=O)O[C@H]1C[C@@H](C)C=C2C=C[C@H](C)[C@H](CC[C@@H]3C[C@@H](O)CC(=O)O3)[C@H]21`: the Potency in assay [2] was 13.2 µM (active).
Take `CC[C@H](Nc1ncnc2nc[nH]c12)c1nc2cccc(F)c2c(=O)n1-c1ccccc1`: the Potency in assay [2] was 18.7 µM (active).

(Values after PubChem BioAssay (NCATS).)
